Source: PubChem BioAssay AID1851 (National Center for Advancing Translational Sciences (NCATS), 2009)
Hit rate of the full screen: of about 16,000 compounds, about 5,800 (36%) were called active. Not shown: some 23% with an inconclusive outcome. Calls follow the shape of the dose curve; as a rule, active = well fitted curve in the direction sought with a large enough effect; inconclusive = small, poorly fitted or top-dose-only effect, or effect the other way; inactive = no such curve, though single readings can be large or run the other way. The list shows a part of the results.

Target: Cytochrome P450 2C19 (Homo sapiens) (UniProt P33261)
Experiment: Cytochrome panel assay with activity outcomes
Conditions: recombinant CYP, pro-luciferin dealkylation, luminescence, p450-cyp2c19; series mostly up to 57.1 µM; activity, negative = inhibition: at the top concentration
% is scaled to controls: 0 for no effect and ±100 for the full control effect.

Cytochrome P450 2C19 (Homo sapiens), sequence (P33261 whole entry, looked up): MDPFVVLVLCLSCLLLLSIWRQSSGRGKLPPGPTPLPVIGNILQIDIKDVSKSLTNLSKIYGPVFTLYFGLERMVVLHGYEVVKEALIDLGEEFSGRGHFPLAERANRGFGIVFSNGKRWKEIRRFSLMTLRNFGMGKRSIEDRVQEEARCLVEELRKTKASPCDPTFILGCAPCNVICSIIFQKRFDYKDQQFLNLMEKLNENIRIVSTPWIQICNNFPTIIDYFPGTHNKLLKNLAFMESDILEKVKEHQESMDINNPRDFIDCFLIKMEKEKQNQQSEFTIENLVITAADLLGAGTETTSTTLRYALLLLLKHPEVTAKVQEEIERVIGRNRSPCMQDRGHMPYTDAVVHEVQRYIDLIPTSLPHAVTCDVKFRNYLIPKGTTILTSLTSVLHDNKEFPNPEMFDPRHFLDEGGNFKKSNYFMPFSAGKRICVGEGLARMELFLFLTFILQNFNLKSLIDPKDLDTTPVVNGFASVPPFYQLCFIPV

Row | SMILES | activity, negative = inhibition | AC50
1 | CCn1c(SCc2ccc(C(=O)Nc3nccs3)cc2)nnc1-c1ccc(NC(C)=O)cc1 |  | 5.01 µM (active)
2 | CN(Cc1ccco1)c1ccnc(-c2cccnc2)n1 |  | 6.31 µM (active)
3 | NC(=S)c1ccc[n+]([C@@H]2O[C@@H](COP(=O)([O-])OP(=O)(O)OC[C@@H]3O[C@@H](n4cnc5c(N)ncnc54)[C@@H](OP(=O)(O)O)[C@H]3O)[C@@H](O)[C@H]2O)c1 | -13% (inactive) | 
4 | CS(=O)(=O)Nc1cccc(-c2nc(N3CCNCC3)c3ccccc3n2)c1 | -31.6% (inactive) | 
5 | O=c1onc2cnc3ccccc3n12 | -36.2% (inactive) | 
6 | COC(=O)[C@H](C)NC(=O)C/C=C\[C@@H](C)[C@H]1C=C[C@H](O)[C@@H](CO)O1 | -2.78% [at 11.4 µM] (inactive) | 
7 | CCSc1nnc(-c2ccc(Cl)cc2)c2ccccc12 |  | 6.31 µM (active)
8 | C[N+]1(C)CCO[C@](O)(c2ccccc2)C1 | 42.8% [at 11.4 µM] (inactive) | 
9 | CC(NC(=O)Cn1cnc([N+](=O)[O-])n1)c1ccccc1 (centres undefined) |  | 39.8 µM (active)
10 | COc1ccccc1CNc1ncnc2ccc(-c3ccc(N(C)C)cc3)cc12 |  | 10 µM (active)
11 | Cc1nn(C(C)C(=O)N2CCc3ccccc32)c(C)c1[N+](=O)[O-] (centres undefined) |  | 11.2 µM (active)
12 | N=C(N)SCCN | -22.8% (inactive) | 
13 | C/C(CCN1CCCc2nc(C)c(C)cc21)=N\OC[C@@H](O)COCc1ccco1 | 7.43% [at 11.4 µM] (inactive) | 
14 | O=C(Nc1nccs1)C1Cc2ccccc2CN1S(=O)(=O)c1ccc(F)cc1 (centres undefined) |  | 0.891 µM (active)
15 | CC(=O)N(/N=C1\Sc2ccccc2C1=O)c1ccccc1C |  | 4.47 µM (active)
16 | CN(Cc1ccco1)c1ncnc2ccc(-c3ccccc3C(F)(F)F)cc12 |  | 3.16 µM (active)
17 | CNC(=O)[C@@H]1O[C@@H](n2cnc3c(NCc4cccc(I)c4)ncnc32)[C@H](O)[C@@H]1O | 22.5% (inactive) | 
18 | OC1(c2ccc(OC(F)F)cc2)CSC(=Nc2cccnc2)N1C1CC1 (centres undefined) |  | 0.0794 µM (active)
19 | C/C(=N\NC(N)=S)c1ccc[nH]1 | 20.4% [at 11.4 µM] (inactive) | 
20 | Clc1ccc(Cn2c(CN3CCCC3)nc3ccccc32)cc1 |  | 0.2 µM (active)
21 | O=Nc1ccc(NOC(=O)c2ccc(Br)cc2)cc1 | -12.5% (inactive) | 
22 | CC(=O)N1CCC2(CC1)CN(C(c1ccccc1)c1ccccc1)C2 | 16.5% (inactive) | 
23 | CCCCCCCCCCCCCCSCC(=O)O | 27.3% (inactive) | 

Row | SMILES | activity, negative = inhibition | AC50
24 | CS(=O)(=O)N1CCC2(CCCN(C(=O)Nc3cccc(C#N)c3)C2)CC1 | -5.89% (inactive) | 
25 | O=C(c1ccco1)N1CCC[C@@]2(CCN(Cc3ccccc3)C2)C1 | -21.5% (inactive) | 
26 | CC(C)(C)C(=O)NNC(=O)CCCOc1ccc(Cl)cc1Cl |  | 11.2 µM (active)
27 | O=C(COC(=O)c1cccnc1Nc1cccc(C(F)(F)F)c1)NCc1ccc2c(c1)OCO2 |  | 3.55 µM (active)
28 | CCC(=O)N1CCc2cc(S(=O)(=O)NC(C(=O)NCc3ccc(F)cc3)C(C)C)ccc21 (centres undefined) | -14.1% (inactive) | 
29 | O=C1CCCN1CC(O)CS(=O)(=O)c1ccccc1 (centres undefined) | -6.21% (inactive) | 
30 | COCCn1c(Cc2ccccc2)nnc1SCc1nc2ccccc2c(=O)[nH]1 | 56% (inactive) | 
31 | Cc1cc(OC(=O)c2cc(F)c(F)cc2Cl)nc(C)n1 | 24.4% (inactive) | 
32 | CN(C)/C=C/C(=O)c1ccc(Cl)cc1 |  | 11.2 µM (active)
33 | C/C(CCN1CCCCc2nc(C)c(C)cc21)=N\OC[C@@H](C)[C@H](OCc1ccccc1)C(C)C | -22.2% [at 11.4 µM] (inactive) | 
34 | CC1CCN(S(=O)(=O)c2ccc3c(c2)C(=NO)c2cc(S(=O)(=O)N4CCC(C)CC4)ccc2-3)CC1 |  | 4.47 µM (active)
35 | Nc1nc(N)nc(CCCc2nc(N)nc(N)n2)n1 | 103% [at 11.4 µM] (inactive) | 
36 | Cc1ccc(CSc2nnc([C@@H]3CCCN3)o2)cc1 |  | 7.08 µM (active)
37 | O=C(c1ccc(N2CCCCC2)c([N+](=O)[O-])c1)N(Cc1ccccc1)c1ccccn1 |  | 14.1 µM (active)
38 | CCOc1ccc(NC(=O)N2CCC(c3ccc(C)cc3)C2)cc1 (centres undefined) | -27.1% (inactive) | 
39 | NNC(=O)c1ccc[n+](CCc2ccccc2)c1 | -21.6% [at 11.4 µM] (inactive) | 
40 | Cc1cc(C)cc(C(=N)c2ccccc2Cc2cccc3ccccc23)c1 |  | 1.58 µM (active)
41 | O=C(/C=C\NCC(=O)c1ccccc1)c1ccccc1 |  | 3.98 µM (active)
42 | CC1Cc2ccccc2N1C(=O)C1CCCCN1S(=O)(=O)c1ccccc1 (centres undefined) |  | 2.24 µM (active)
43 | CN(C)c1ccc(-c2cncnc2NCc2cccnc2)cc1 |  | 0.0316 µM (active)
44 | O=C(O)C[C@H](Cc1ccc2c(c1)OCO2)C(=O)O | -29% [at 11.4 µM] (inactive) | 
45 | CCCCOc1ccc(OC(=O)c2cccnc2)cc1 |  | 17.8 µM (active)
46 | Cc1noc(C)c1-c1cncnc1N(C)Cc1ccco1 |  | 2.51 µM (active)

Row | SMILES | activity, negative = inhibition | AC50
47 | CC(C)OC(=O)/C(=C\C=C\c1ccccc1)NC(=O)c1ccccc1 | -28.8% (inactive) | 
48 | COc1ccc(C(=O)Nc2ccc(OCC(F)(F)C(F)F)c(C(F)(F)F)c2)cc1OC |  | 14.1 µM (active)
49 | CCCC1(C)Nc2ccccc2-c2nc3ccccc3n21 (centres undefined) |  | 1.41 µM (active)
50 | COc1cccc(-c2cncnc2N(C)Cc2ccco2)c1 |  | 7.94 µM (active)
51 | CC1(C)N=C(N)N=C(N)N1CCCCc1ccccc1 | 24% [at 11.4 µM] (inactive) | 
52 | CCCC[C@@H]1C[C@H]1C(NC(=O)Cc1ccccc1)c1ccc(-c2ccccc2)cc1 (some centres undefined) | 0.313% (inactive) | 
53 | Cc1cccc(C)c1-n1c(SCC(=O)NCc2ccco2)nc2ccccc2c1=O |  | 4.47 µM (active)
54 | O=C1CCc2cc(OCCCCc3nnnn3C3CCCCC3)ccc2N1 | 28.7% (inactive) | 
55 | CC(=O)C[C@H](O)[C@@H](NC(=O)OC(C)(C)C)C(C)C | -9.61% [at 11.4 µM] (inactive) | 
56 | CCOc1ccc(-c2nn(-c3ccccc3)cc2/C=C(\C#N)S(=O)(=O)c2ccccc2)cc1C | -13.4% (inactive) | 
57 | CCc1c(C(=O)NCc2ccc3c(c2)OCO3)[nH]c(C)c1C(C)=O |  | 7.08 µM (active)
58 | CC(C)=CCC/C(C)=C/CO/N=C1/[C@H]2O[C@@H]2[C@@H](O)[C@H]2[C@H]1CCn1c(=O)n(-c3ccccc3)c(=O)n12 | 18.2% [at 11.4 µM] (inactive) | 
59 | CCc1ccc(N2C(=O)c3ccc4c5c(ccc(c35)C2=O)CC4)cc1 |  | 3.16 µM (active)
60 | O=C(O)Cc1nn(Cc2ccc(Br)cc2F)c(=O)c2ccccc12 | -24.3% (inactive) | 
61 | Nc1ccc(S(=O)(=O)NCCS(=O)(=O)O)cc1 | 22.1% [at 11.4 µM] (inactive) | 
62 | Cc1[nH]n(-c2ccccc2)c(=O)c1CCOC(=O)c1ccc(C(F)(F)F)cc1 |  | 3.98 µM (active)
63 | CCON=C1C(C)(C)C(C)(C)C(C)(C)C1(C)C | -8.06% [at 11.4 µM] (inactive) | 
64 | O=C(CS(=O)(=O)c1cccc(Cl)c1)Nc1ccccc1Cl |  | 2.51 µM (active)
65 | Cc1c(C(=O)O)nc(/C=C\C(=O)O)[nH]c1=O | 18.2% [at 11.4 µM] (inactive) | 
66 | O=C(N/N=C1/C[C@@H](O)[C@@H](O)[C@@H]2[C@@H]3C(=O)N(Cc4ccccc4)C(=O)[C@H]3CC[C@@H]12)OCc1ccccc1 | 9.42% [at 11.4 µM] (inactive) | 
67 | CCCCSCc1nc2nc(Cl)c(Cl)nc2[nH]1 |  | 2 µM (active)
68 | COc1ccc(C(=O)N2CCC[C@@]3(CCN(Cc4ccc(C#N)cc4)C3)C2)cc1 | -8.34% (inactive) | 
69 | Cc1c(C(=O)N2CCCCCC2)nnn1-c1nonc1N |  | 7.94 µM (active)

Row | SMILES | activity, negative = inhibition | AC50
70 | O=C1C2=CC[C@@H]3C(=O)N(c4ccc(F)cc4F)C(=O)[C@H]3[C@H]2[C@H](O)[C@H]2O[C@H]12 | -24% [at 11.4 µM] (inactive) | 
71 | O=C(O)c1ccc(Nc2ccnc3cc(Cl)ccc23)cc1O | -17.2% [at 11.4 µM] (inactive) | 
72 | CCSc1nc2c(c(=O)[nH]1)C(c1ccccn1)C1=C(CC(C)(C)CC1=O)N2 (centres undefined) | -2.31% (inactive) | 
73 | Cn1cc(C(=O)c2cccc(Cl)c2Cl)cc1C(=O)O | -3.12% (inactive) | 
74 | O=C(c1cccc(C(F)(F)F)c1)N1CCC(O)(CS(=O)(=O)Cc2ccccc2)CC1 |  | 22.4 µM (active)
75 | CCC(=O)Nc1ccccc1C(=O)OCC(=O)c1ccccc1 |  | 3.55 µM (active)
76 | Nc1nnnn1/N=C\c1ccc(Cl)c([N+](=O)[O-])c1 |  | 0.2 µM (active)
77 | CCc1ccc(NC(=O)c2cc(C(C)C)on2)cc1 | -13.3% (inactive) | 
78 | CS(=O)(=O)N1CCC2(CCN(C(=O)Nc3cccc(F)c3)CC2)CC1 | 28.3% (inactive) | 
79 | C[C@@H](C(=O)Nc1ccc2ccccc2c1)[C@@H]1C[C@@]1(C)[C@@H](NC(=O)c1cnccn1)c1ccccc1 | -42.8% (inactive) | 
80 | COc1ccccc1CNc1ccnc(-c2ccccc2Cl)n1 |  | 1.58 µM (active)
81 | Cc1noc(C)c1-c1ccc2ncnc(N3CCN(C)CC3)c2c1 | -24.5% (inactive) | 
82 | Cc1cc(C)nc(SCC(=O)N/N=C\c2sccc2C)n1 |  | 5.01 µM (active)
83 | O=C(COc1ccc(Br)cc1)N1CCC(c2ccccc2)C1 (centres undefined) |  | 1.12 µM (active)
84 | COc1cccc(/C=N/NC(=O)c2cc(-c3cccn3C)n[nH]2)c1 |  | 15.8 µM (active)
85 | Cc1noc(C)c1-c1ccc2ncnc(N3CCOCC3)c2c1 | -43.8% (inactive) | 
86 | c1ccc(C2=NN[C@@H]3c4ccccc4-c4ccccc4N3C2)cc1 | -22.1% [at 11.4 µM] (inactive) | 
87 | O=C(CS(=O)c1cccc(Cl)c1)Nc1ccccc1Cl (centres undefined) |  | 2.51 µM (active)
88 | CN(Cc1ccco1)c1ccnc(-c2ccccc2C(F)(F)F)n1 |  | 7.94 µM (active)
89 | Cc1ccc2c(c1)nnn2C1CCN(CC(=O)N2c3ccccc3CC2C)CC1 (centres undefined) |  | 10 µM (active)
